Screen size: about 5,500 compounds; about 2,000 (36%) were called active. About 18% were inconclusive and are not listed. No stated cut-off is given here; in the data, active means normalized growth mostly below about 0.91 (no sharp cut-off); inconclusive means no clear call, values can overlap the other calls; inactive means mostly above about 0.92. The list shows a part of the results.
Assay: chemical genetic growth profiling, strain panel (AID 1159580);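 further: tested at 20 µM; growth read once vehicle control cultures reached saturation at 30 °C; 1 = growth at the plate median or of vehicle wells; lower values mean less growth of the strain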
Settings: growth OD

Measured: normalized growth

CC1(C)S[C@@H]2[C@H](NC(=O)C(C(=O)O)c3ccccc3)C(=O)N2[C@H]1C(=O)O (stereo partly drawn)
inactive: S. cerevisiae deletion strains, locus YJR075W, strain HOC1, hits give low values 0.987 | S. cerevisiae deletion strains, locus YKL009W, strain mrt4, hits give low values 0.971 | S. cerevisiae deletion strains, locus YKL068W, hits give low values 0.994 | S. cerevisiae deletion strains, locus YKL085W, strain MDH1 (second series), hits give low values 1 | S. cerevisiae deletion strains, locus YKL085W, strain MDH1, hits give low values 1 | S. cerevisiae deletion strains, locus YKL160W, strain elf1, hits give low values 1 | S. cerevisiae deletion strains, locus YKR001C, strain vps1, hits give low values 0.982 | S. cerevisiae deletion strains, locus YKR026C, strain gcn3, hits give low values 0.985 | S. cerevisiae deletion strains, locus YKR091W, strain srl3, hits give low values 0.975 | S. cerevisiae deletion strains, locus YLL001W, strain dnm1, hits give low values 0.932 | S. cerevisiae deletion strains, locus YLL026W, hits give low values 0.96 | S. cerevisiae deletion strains, locus YLL041C, strain sdh2, hits give low values 0.982 | S. cerevisiae deletion strains, locus YLR027C, strain aat2, hits give low values 0.976 | S. cerevisiae deletion strains, locus YLR039C, strain RIC1, hits give low values 0.989 | S. cerevisiae deletion strains, locus YLR058C, strain SHM2, hits give low values 0.989 | S. cerevisiae deletion strains, locus YLR102C, strain apc9, hits give low values 0.997 | S. cerevisiae deletion strains, locus YLR113W, strain HOG1, hits give low values 0.992 | S. cerevisiae deletion strains, locus YLR221C, strain rsa3, hits give low values 0.928 | S. cerevisiae deletion strains, locus YLR258W, strain gsy2, hits give low values 0.967 | S. cerevisiae deletion strains, locus YLR262C, strain YPT6 (second series), hits give low values 1 | S. cerevisiae deletion strains, locus YLR262C, strain YPT6, hits give low values 1 | S. cerevisiae deletion strains, locus YLR268W, strain sec22, hits give low values 0.987 | S. cerevisiae deletion strains, locus YLR320W, strain mms22, hits give low values 0.967 | S. cerevisiae deletion strains, locus YLR330W, strain CHS5, hits give low values 0.992 | S. cerevisiae deletion strains, locus YLR342W, strain FKS1 (second series), hits give low values 0.998 | S. cerevisiae deletion strains, locus YLR342W, strain FKS1, hits give low values 0.982 | S. cerevisiae deletion strains, locus YLR357W, strain rsc2, hits give low values 0.967 | S. cerevisiae deletion strains, locus YLR370C, strain arc18, hits give low values 0.926 | S. cerevisiae deletion strains, locus YLR371W, strain rom2, hits give low values 0.988 | S. cerevisiae deletion strains, locus YLR384C, strain iki3, hits give low values 0.969 | S. cerevisiae deletion strains, locus YLR418C, strain cdc73, hits give low values 0.984 | S. cerevisiae deletion strains, locus YML016C, strain PPZ1, hits give low values 0.99 | S. cerevisiae deletion strains, locus YML032C, strain rad52, hits give low values 0.981 | S. cerevisiae deletion strains, locus YML120C, strain ndi1, hits give low values 0.946 | S. cerevisiae deletion strains, locus YML124C, strain tub3, hits give low values 1 | S. cerevisiae deletion strains, locus YMR058W, strain fet3, hits give low values 0.971 | S. cerevisiae deletion strains, locus YMR078C, strain ctf18, hits give low values 0.985 | S. cerevisiae deletion strains, locus YMR125W, strain sto1, hits give low values 0.956 | S. cerevisiae deletion strains, locus YMR129W, hits give low values 1 | S. cerevisiae deletion strains, locus YMR205C, strain PFK2, hits give low values 0.98 | S. cerevisiae deletion strains, locus YMR223W, strain ubp8, hits give low values 0.987 | S. cerevisiae deletion strains, locus YMR231W, strain pep5, hits give low values 0.988 | S. cerevisiae deletion strains, locus YMR307W, strain GAS1, hits give low values 0.917 | S. cerevisiae deletion strains, locus YNL067W, strain RPL9B, hits give low values 1 | S. cerevisiae deletion strains, locus YNL071W, strain lat1, hits give low values 0.995 | S. cerevisiae deletion strains, locus YNL153C, strain GIM3, hits give low values 0.989 | S. cerevisiae deletion strains, locus YNL183C, strain NPR1, hits give low values 0.94 | S. cerevisiae deletion strains, locus YNL209W, strain ssb2, hits give low values 0.969 | S. cerevisiae deletion strains, locus YNL233W, strain BNI4, hits give low values 0.975 | S. cerevisiae deletion strains, locus YNL248C, strain rpa49, hits give low values 1.02 | S. cerevisiae deletion strains, locus YNL250W, strain rad50, hits give low values 0.975 | S. cerevisiae deletion strains, locus YNL271C, strain bni1, hits give low values 0.984 | S. cerevisiae deletion strains, locus YNL298W, strain CLA4, hits give low values 0.99 | S. cerevisiae deletion strains, locus YNL307C, strain MCK1, hits give low values 0.992 | S. cerevisiae deletion strains, locus YNL322C, strain KRE1 (second series), hits give low values 0.971 | S. cerevisiae deletion strains, locus YNL322C, strain KRE1, hits give low values 0.997 | S. cerevisiae deletion strains, locus YNR049C, strain mso1, hits give low values 0.962 | S. cerevisiae deletion strains, locus YNR052C, strain pop2, hits give low values 0.983 | S. cerevisiae deletion strains, locus YOL006C, strain TOP1, hits give low values 0.985 | S. cerevisiae deletion strains, locus YOL012C, strain htz1 1.06 | S. cerevisiae deletion strains, locus YOL147C, strain pex11, hits give low values 0.982 | S. cerevisiae deletion strains, locus YOR001W, strain rrp6, hits give low values 1 | S. cerevisiae deletion strains, locus YOR061W, strain CKA2, hits give low values 0.994 | S. cerevisiae deletion strains, locus YOR069W, strain VPS5, hits give low values 0.991 | S. cerevisiae deletion strains, locus YOR070C, strain gyp1, hits give low values 0.972 | S. cerevisiae deletion strains, locus YOR080W, strain dia2, hits give low values 0.972 | S. cerevisiae deletion strains, locus YOR083W, strain WHI5, hits give low values 0.994 | S. cerevisiae deletion strains, locus YOR106W, strain vam3, hits give low values 0.993 | S. cerevisiae deletion strains, locus YOR136W, strain idh2, hits give low values 0.98 | S. cerevisiae deletion strains, locus YOR144C, strain elg1, hits give low values 0.983 | S. cerevisiae deletion strains, locus YOR184W, strain ser1, hits give low values 0.978 | S. cerevisiae deletion strains, locus YOR231W, strain MKK1, hits give low values 1.04 | S. cerevisiae deletion strains, locus YOR265W, strain rbl2, hits give low values 0.964 | S. cerevisiae deletion strains, locus YOR270C, strain vph1, hits give low values 0.978 | S. cerevisiae deletion strains, locus YOR290C, strain snf2, hits give low values 0.961 | S. cerevisiae deletion strains, locus YOR316C, strain cot1, hits give low values 0.981 | S. cerevisiae deletion strains, locus YPL051W, strain arl3, hits give low values 0.992 | S. cerevisiae deletion strains, locus YPL078C, strain atp4, hits give low values 1.01 | S. cerevisiae deletion strains, locus YPL106C, strain sse1, hits give low values 0.937 | S. cerevisiae deletion strains, locus YPL240C, strain hsp82, hits give low values 0.971 | S. cerevisiae deletion strains, locus YPL241C, strain CIN2, hits give low values 0.997 | S. cerevisiae deletion strains, locus YPL256C, strain CLN2, hits give low values 1.03 | S. cerevisiae deletion strains, locus YPR119W, strain clb2, hits give low values 0.991 | S. cerevisiae deletion strains, locus YPR141C, strain kar3, hits give low values 0.977 | S. cerevisiae deletion strains, locus YPR163C, strain tif3, hits give low values 0.989 | S. cerevisiae deletion strains, locus YPR167C, strain met16, hits give low values 0.99 | S. cerevisiae deletion strains, strain wtn01, hits give low values 0.984 | S. cerevisiae strains, strain wild type, hits give low values 0.999
